EP2 antag – human EP2 receptor antagonists, primary screen, TR-FRET cAMP, C6 glioma cells | inhibition, % at 25 µM | Prostaglandin E2 receptor EP2 subtype (Homo sapiens), P43116 | actives 0.52% (n = 260,000) | C6 glioma cells expressing human EP2; cells stimulated with saturating PGE2;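 active means percent inhibition above 40 after rounding to a whole number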;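 further: rat C6 glioma host cells with rolipram phosphodiesterase inhibitor present; the protocol text gives 20 µM as final concentration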
Target sequence (P43116 whole entry, looked up): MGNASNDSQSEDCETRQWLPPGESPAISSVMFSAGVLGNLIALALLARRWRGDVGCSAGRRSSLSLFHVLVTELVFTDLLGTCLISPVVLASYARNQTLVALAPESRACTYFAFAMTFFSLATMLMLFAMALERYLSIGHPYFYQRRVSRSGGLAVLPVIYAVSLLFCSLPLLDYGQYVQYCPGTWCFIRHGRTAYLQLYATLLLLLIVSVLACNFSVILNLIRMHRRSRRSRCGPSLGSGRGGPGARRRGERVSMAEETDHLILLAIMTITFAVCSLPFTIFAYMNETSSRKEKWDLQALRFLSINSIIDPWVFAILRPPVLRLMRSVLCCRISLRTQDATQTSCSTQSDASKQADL
S1P4 ag – S1P4 receptor agonists, primary screen, cell-based. Sphingosine 1-phosphate receptor 4 (Homo sapiens), O95977. S1P4-expressing cell line, agonist reporter assay. activation, % at 4.98 µM. actives 0.35% (n = 220,000). AID 1509, 2009; in the data active means activation above about 11%;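 further: 0% = DMSO vehicle and 100% = reference agonist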
EP2 modulator – EP2 receptor modulators, cAMP readout, primary screen, cell-based, HTRF cAMP, PGE2 stimulation; actives 0.83% (n = 260,000); AID 940, 2007; Prostaglandin E2 receptor EP2 subtype (Homo sapiens), P43116; induction, % at 25 µM; EP2-expressing cells, cAMP HTRF FRET, PGE2 co-stimulation;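 active means compounds whose cAMP rise, as percent of the full-agonist control response, exceeds 60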;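 further: rat C6 glioma line stably carrying human EP2 under a CMV promoter; the protocol text gives 20 µM as final concentration; 100% = response of wells given 1 µM PGE2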
S1P4 antag – S1P4 receptor antagonists, primary screen, cell-based; Sphingosine 1-phosphate receptor 4 (Homo sapiens), O95977; AID 1510, 2009; actives 0.26% (n = 220,000); S1P4-expressing cells, antagonist mode, reporter read-out; inhibition, % at 4.98 µM; in the data active means inhibition above about 29%;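 further: 0% = wells stimulated with agonist and 100% = vehicle wells without agonist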
S1P3 antag – S1P3 receptor antagonists, primary screen, cell-based | Sphingosine 1-phosphate receptor 3 (Homo sapiens), Q99500 | CHO S1P3 NFAT-BLA reporter, FRET fluorescence, antagonist mode | inhibition, % at 4.98 µM | actives 0.27% (n = 170,000) | AID 485, 2006;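 active means inhibition above the plate cutoff, the mean inhibition of test wells on that plate plus 3 SD, cut at about 28% in these data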;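 further: cells challenged with S1P at its EC80 of 0.8 µM; blue over green emission ratio from cleaved BLA substrate after 4 h stimulation; 0% = S1P-stimulated wells and 100% = unstimulated DMSO-only wells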
Numbers without * were called inactive; . = no result shown. This is a sample that favours compounds with a hit; in the whole collection about 2% have one here.

SMILES	EP2 antag	S1P4 ag	EP2 modulator	S1P4 antag	S1P3 antag
COc1ccc(C2N=C(N)N=C(N)N2c2ccc(C)cc2)cc1 (centres undefined)	-6	0	6	-8	.
COc1ccc(N2CCN(C(=O)CN3CCC(n4nnc5cc(F)ccc54)CC3)CC2)cc1	17	.	-29	.	.
CC(C)(C)OC(=O)[C@H]([C@@H]1N[C@@H](C(=O)O)C(C)(C)S1)N1C(=O)c2ccccc2C1=O	42*	.	16	.	.
Cc1cccc(N=c2oc3cc(O)ccc3cc2C(=O)NCC2CCCO2)c1 (centres undefined)	9	.	-60	.	.
Nc1nc2c(s1)CCc1c-2cnn1-c1ccccc1	40*	0	-23	-16	27
CCOC(=O)c1c(N)nn(C(=O)c2ccccc2F)c1-c1ccc(OC)cc1	1	0	39	8	-1
COc1ccc(C)cc1CN1CCC(NC(C)=O)(c2ccc(F)cc2)CC1	8	.	-52	.	.
CC(=O)O[C@H]1CC[C@@]2(C)C(=CC[C@@H]3[C@H]4CC[C@@H](c5cc(C(F)(F)F)n(C(C)=O)n5)[C@]4(C)CC[C@H]32)C1	42*	.	18	.	.
CCOC(=O)c1c2c(n3ccccc13)C(=O)c1ccccc1C2=O	46*	.	-42	.	.
Cc1ccsc1CN(CCCN1CCOCC1)Cc1cccs1	6	.	-17	.	.
CCOc1ccccc1NC(=O)CN1CCC(c2nc3ccccc3s2)CC1	8	.	-100	.	.
Cc1ccc(-n2c(Cl)c(Cl)nc(Cl)c2=O)cc1	36	2	-50	76*	2
Cc1ccc(NC(=O)/C(=C/c2ccco2)c2ccccc2)c(C)c1	5	-2	65*	18	.
C=CCn1c(=O)c(C(=O)NCC)c(O)c2ccccc21	-1	.	70*	.	.
CCCC1c2cccn2CCN1Cc1ccc(OCC(=O)N2CCOCC2)cc1 (centres undefined)	7	.	-31	.	.
CCc1ccc(C2C(C(C)=O)=C(O)C(=O)N2CC(=O)OC)cc1 (centres undefined)	17	.	2	.	.
CCc1nc2sc3c(=O)[nH]cnc3c2c2c1CSC(C)(C)C2	9	1	49	9	-2
O=C(C1CCC(=O)N1Cc1ccccc1Cl)N1CCN(c2cccc(Cl)c2)CC1 (centres undefined)	69*	1	.	-15	0
Cc1cccc(Cn2c(N(C)C)nc3c2c(=O)[nH]c(=O)n3C)c1	7	.	-14	.	.
O=C(Nc1ccc(S(=O)(=O)N2CCOCC2)cc1)c1ccco1	6	1	4	-20	0
CSc1ncnc2c1ncn2CC(=O)[C@@H]1CC[C@@H]2[C@H]3CCC4=CC(=O)CC[C@@]4(C)[C@@H]3CC[C@]21C	64*	.	14	.	.
O=C(O)c1c(-c2nccc3ccccc23)[nH]c(-c2ccccc2)c1S(=O)(=O)O	75*	.	20	.	.
CCOC(=O)Cn1nc2c(C)cc3cc(OC)ccc3n2c1=O	7	.	-20	.	.
COc1ccc(C(=O)NCc2ccc(C(=O)NCC(OC)OC)cc2)cc1OC	4	0	0	-12	-13
O=C1C(SCCO)=C(SCCO)C(=O)c2ccccc21	43*	.	-60	.	.
SMILES	EP2 antag	S1P4 ag	EP2 modulator	S1P4 antag	S1P3 antag
NC(=O)c1cc(-c2cccc(Cl)c2Cl)no1	15	.	-90	.	.
Cc1cc2cccc(C)c2nc1SCC(=O)c1ccccc1	24	.	69*	.	.
Cc1nc(C)n(CCNS(=O)(=O)c2ccc3c(c2)NC(=O)C(C)O3)n1 (centres undefined)	7	.	-20	.	.
O=c1c2c3c(sc2[nH]c(=S)n1Cc1ccco1)CCC3	40*	1	44	5	-7
C=CCn1c(=NC(=O)c2ccco2)sc2cc(C(=O)OCC)ccc21	41*	-1	33	-5	-19
CNc1cccc2c1C(=O)c1ccccc1C2=O	12	0	-4	-14	9
CCSc1nnc([C@H](Cc2ccccc2)NC(=O)OC(C)(C)C)o1	2	3	-8	-12	.
C/C(=N\[N-]C(=[SH+])SCc1ccccc1)c1ccccn1.[Cl][Cu]	88*	.	-47	.	.
O=C(Nc1ncc(Br)s1)C(Cc1ccccc1)n1cccc1 (centres undefined)	9	0	9	24	67*
